# Results from PubChem BioAssay (NCATS).
# “And” between values parts separate entries of the source, which are not always exact repeats. Equal entries are not always repeated. Records with an inconclusive call do not appear. Entries that show only a call come without a potency. The source made the active and inactive calls. Unless noted, calls come from the whole dose curve.
# How the values were obtained:
# [1] = target: Bile acid receptor (Homo sapiens) (UniProt Q96RI1); test: qHTS assay for small molecule agonists of farnesoid X receptor signaling (AID 588527); details: HEK293T FXR-UAS-bla, beta-lactamase ratio, 16 h; stronger effect = higher value
# In short: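 FXR-UAS-bla HEK293T cells (10% dialyzed FBS) preincubated 5-7 h at 37 C, then compounds at up to 92 uM for 16 h at 37 C. CCF4 beta-lactamase read-out after 2 h RT. Normalized to chenodeoxycholic acid (100 uM) and DMSO; Hill fit gave EC50 and efficacy.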
# [2] = target: Peroxisome proliferator-activated receptor delta (Homo sapiens) (UniProt Q03181); test: qHTS assay for small molecule agonists of peroxisome proliferator-activated receptor delta signaling (AID 588534); details: HEK293T PPARdelta-UAS-bla, beta-lactamase ratio, 18 h; series mostly up to 76.7 µM
# In short: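 Agonist-mode qHTS; reporter cells, 5 hrs 37 C pre-incubation; compound titration, 18 hrs 37 C; CCF4 dye, 2 hrs RT; fluorescence read. EC50/efficacy via Hill fit.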
# [3] = target: Estrogen receptor (Homo sapiens) (UniProt P03372); test: qHTS assay for small molecule antagonists of estrogen receptor alpha signaling (AID 588513; active = well fitted curve in the direction sought with a large enough effect in the signal ratio, with a control signal flat, not every such curve was filed as active; the % refers to the signal ratio); details: ER-alpha-UAS-bla HEK293, beta-lactamase ratio, antagonist mode; series mostly up to 76.9 µM
# In short: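 Cells were plated at 5000/well and incubated 4 h at 37 C. Compounds were added as 1:2 dilution series, duplicates. 17-beta-estradiol (0.5nM final) was added for 18 h before CCF4 detection.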
# [4] = target: Glucocorticoid receptor (Homo sapiens) (UniProt P04150); test: qHTS assay for small molecule agonists of glucocorticoid receptor signaling (AID 588532; active = well fitted curve in the direction sought with a large enough effect in the signal ratio, with a control signal flat; the % refers to the signal ratio); details: HeLa MMTV-bla, beta-lactamase ratio, agonist, 18 h; stronger effect = higher value; percent of dexamethasone control, DMSO zero
# In short: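 Using MMTV-bla HeLa cells in medium with 1% stripped FBS and 25 mM HEPES, compounds were titrated and incubated overnight-length (18 h). Beta-lactamase cleavage of CCF4 was quantified by dual-emission fluorescence.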
# [5] = target: Glucocorticoid receptor (Homo sapiens) (UniProt P04150); test: qHTS assay for small molecule antagonists of glucocorticoid receptor signaling (AID 588533; active = well fitted inhibition curve with a large enough effect in the signal ratio, with a control signal flat, not every such curve was filed as active; the % refers to the signal ratio;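 note: cells stimulated with 2 nM dexamethasone as agonist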); details: HeLa MMTV-bla, GRE beta-lactamase ratio, antagonist mode, 18 h; series mostly up to 76.8 µM
# In short: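 Antagonist-mode qHTS: compound titrations added to GRE-bla HeLa cells, then dexamethasone 2 nM final; 18 h, 37 C. CCF4 FRET fluorescence normalized to dexamethasone and DMSO; IC50 from Hill fit.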
# [6] = target: Peroxisome proliferator-activated receptor gamma (Homo sapiens) (UniProt P37231); test: qHTS assay for small molecule agonists of peroxisome proliferator-activated receptor gamma signaling (AID 588536; active = well fitted curve in the direction sought with a large enough effect in the signal ratio, with a control signal flat, not every such curve was filed as active; the % refers to the signal ratio); details: HEK293 PPARg-UAS-bla, beta-lactamase ratio, 16 h, percent of rosiglitazone response, DMSO as zero; series mostly up to 76.7 µM
# In short: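 Cells were plated and held 6–6.5 h at 37 C, then compounds were added as a titration series. After a further 16 h, CCF4 dye was loaded for 2 h at room temperature and emission at 460/530 nm recorded.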
# [7] = target: Peroxisome proliferator-activated receptor gamma (Homo sapiens) (UniProt P37231); test: qHTS assay for small molecule antagonists of peroxisome proliferator-activated receptor gamma signaling (AID 588537; active = well fitted inhibition curve with a large enough effect in the signal ratio, with a control signal flat, not every such curve was filed as active; the % refers to the signal ratio;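 note: reporter cells co-stimulated with 50 nM rosiglitazone agonist during compound treatment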); details: HEK293 PPARg-UAS-bla, beta-lactamase ratio, antagonist mode; series mostly up to 76.8 µM
# In short: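 Antagonist-mode β-lactamase reporter screen run as a titration series. HEK293 PPARγ-UAS-bla cells are stimulated with rosiglitazone (50 nM final) for 16 h, then CCF4 is read at 460/530 nm. Data are scaled between DMSO and rosiglitazone and fitted to the Hill equation.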
# [8] = target: Vitamin D3 receptor (Homo sapiens) (UniProt P11473); test: qHTS assay for small molecule antagonists of vitamin D receptor signaling (AID 588541); details: HEK293T VDR-UAS-bla, beta-lactamase ratio, antagonist mode; series mostly up to 76.7 µM;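 note: receptor activated by calcitriol during compound treatment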
# In short: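 Antagonist-mode beta-lactamase reporter assay: HEK293T VDR-UAS-bla cells were exposed to titrated compound alongside 1-alpha,25-dihydroxyvitamin D3 at 3 nM final for 16 h. Values were normalized to the 50 nM agonist control and DMSO basal, with IC50 and efficacy from Hill equation fits.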
# [9] = target: Vitamin D3 receptor (Homo sapiens) (UniProt P11473); test: qHTS assay for small molecule agonists of vitamin D receptor signaling (AID 588543); details: HEK293T VDR-UAS-bla, beta-lactamase ratio, 16 h; series mostly up to 76.8 µM
# In short: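 qHTS in agonist mode: compound titrations stimulate a VDR-driven β-lactamase reporter in HEK293T cells over 16 h at 37 °C. Response normalized to 50 nM 1α,25-dihydroxyvitamin D3 = 100%, DMSO = 0%; Hill fitting gives EC50 and maximal response.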
# [10] = qHTS assay for small molecule agonists of retinoid X receptor alpha signaling (AID 588544); details: HEK293T RXRa-UAS-bla, beta-lactamase reporter, 18 h; 530 nm emission
# [11] = target: Retinoic acid receptor RXR-alpha (Homo sapiens) (UniProt P19793); test: as above; details: HEK293T RXRa-UAS-bla, beta-lactamase reporter, 18 h; series mostly up to 76.7 µM
# [12] = target: Estrogen receptor (Homo sapiens) (UniProt P03372); test: qHTS assay for small molecule agonists of estrogen receptor alpha signaling (AID 588514); details: ER-alpha-UAS-bla HEK293, beta-lactamase ratio, 18 h; series mostly up to 76.8 µM; note: nearly all actives have a fitted effect of over 70% in size; note: potency is the fitted concentration of half-maximal effect
# In short: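 Efficacy is expressed against 20 nM 17-beta-estradiol (100%) and DMSO basal (0%); EC50 from Hill equation. Assay: beta-lactamase reporter in ER-alpha-UAS-bla HEK 293 cells, 18 h compound incubation, CCF4 detection.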
# Chain of Peroxisome proliferator-activated receptor delta (Homo sapiens) (Q03181 whole entry, looked up): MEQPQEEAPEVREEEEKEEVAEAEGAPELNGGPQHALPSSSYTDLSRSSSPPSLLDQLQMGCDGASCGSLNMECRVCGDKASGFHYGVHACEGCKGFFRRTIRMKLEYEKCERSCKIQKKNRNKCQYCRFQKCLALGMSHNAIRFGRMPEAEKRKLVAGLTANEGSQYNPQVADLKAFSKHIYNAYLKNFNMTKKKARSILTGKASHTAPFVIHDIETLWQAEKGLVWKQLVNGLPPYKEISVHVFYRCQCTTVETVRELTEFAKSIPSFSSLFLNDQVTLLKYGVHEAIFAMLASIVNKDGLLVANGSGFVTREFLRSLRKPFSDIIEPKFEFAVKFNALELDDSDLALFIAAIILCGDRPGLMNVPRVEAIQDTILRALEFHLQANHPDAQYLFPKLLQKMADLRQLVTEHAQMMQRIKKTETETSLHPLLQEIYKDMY
# Chain of Bile acid receptor (Homo sapiens) (Q96RI1 whole entry, looked up): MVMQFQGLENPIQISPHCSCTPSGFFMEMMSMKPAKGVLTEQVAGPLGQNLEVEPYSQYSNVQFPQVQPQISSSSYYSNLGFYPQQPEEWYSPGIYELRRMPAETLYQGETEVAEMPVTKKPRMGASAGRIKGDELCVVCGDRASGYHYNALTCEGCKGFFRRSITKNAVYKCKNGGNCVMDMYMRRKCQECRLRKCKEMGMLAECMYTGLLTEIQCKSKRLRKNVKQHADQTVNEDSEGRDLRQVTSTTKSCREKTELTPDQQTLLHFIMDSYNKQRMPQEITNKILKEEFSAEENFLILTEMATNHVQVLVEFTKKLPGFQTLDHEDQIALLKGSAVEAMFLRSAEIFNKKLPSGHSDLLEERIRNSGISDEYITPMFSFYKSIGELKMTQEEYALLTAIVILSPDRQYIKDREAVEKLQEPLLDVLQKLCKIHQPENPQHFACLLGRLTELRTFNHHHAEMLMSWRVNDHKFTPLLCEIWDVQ
# Chain of Estrogen receptor (Homo sapiens) (P03372 whole entry, looked up): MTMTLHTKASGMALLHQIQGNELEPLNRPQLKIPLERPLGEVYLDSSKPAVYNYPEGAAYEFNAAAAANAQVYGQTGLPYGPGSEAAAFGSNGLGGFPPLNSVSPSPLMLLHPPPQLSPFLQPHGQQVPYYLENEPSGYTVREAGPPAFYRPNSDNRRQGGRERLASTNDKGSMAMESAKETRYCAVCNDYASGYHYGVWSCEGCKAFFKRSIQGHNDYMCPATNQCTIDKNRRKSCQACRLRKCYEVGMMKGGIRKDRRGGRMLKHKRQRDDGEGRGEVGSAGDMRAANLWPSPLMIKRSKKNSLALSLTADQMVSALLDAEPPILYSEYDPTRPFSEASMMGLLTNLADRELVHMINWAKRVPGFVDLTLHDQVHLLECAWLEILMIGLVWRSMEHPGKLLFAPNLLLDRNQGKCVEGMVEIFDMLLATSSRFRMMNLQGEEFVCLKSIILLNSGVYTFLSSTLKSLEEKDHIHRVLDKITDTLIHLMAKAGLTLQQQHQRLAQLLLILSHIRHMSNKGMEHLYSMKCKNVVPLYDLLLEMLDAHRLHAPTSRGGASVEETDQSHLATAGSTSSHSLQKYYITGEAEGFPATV
# Chain of Retinoic acid receptor RXR-alpha (Homo sapiens) (P19793 whole entry, looked up): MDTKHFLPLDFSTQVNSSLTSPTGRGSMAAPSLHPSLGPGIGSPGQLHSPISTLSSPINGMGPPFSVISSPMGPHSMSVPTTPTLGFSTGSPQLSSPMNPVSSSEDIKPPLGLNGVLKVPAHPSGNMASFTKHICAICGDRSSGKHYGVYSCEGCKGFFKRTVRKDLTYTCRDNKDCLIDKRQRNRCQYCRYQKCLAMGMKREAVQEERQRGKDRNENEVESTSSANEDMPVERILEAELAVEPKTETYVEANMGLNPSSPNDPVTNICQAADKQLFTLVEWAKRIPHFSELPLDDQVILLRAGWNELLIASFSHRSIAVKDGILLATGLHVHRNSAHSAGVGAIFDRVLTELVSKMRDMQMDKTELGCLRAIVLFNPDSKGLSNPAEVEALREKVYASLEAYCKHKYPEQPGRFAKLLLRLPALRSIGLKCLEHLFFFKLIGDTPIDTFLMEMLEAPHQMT
# Chain of Vitamin D3 receptor (Homo sapiens) (P11473 whole entry, looked up): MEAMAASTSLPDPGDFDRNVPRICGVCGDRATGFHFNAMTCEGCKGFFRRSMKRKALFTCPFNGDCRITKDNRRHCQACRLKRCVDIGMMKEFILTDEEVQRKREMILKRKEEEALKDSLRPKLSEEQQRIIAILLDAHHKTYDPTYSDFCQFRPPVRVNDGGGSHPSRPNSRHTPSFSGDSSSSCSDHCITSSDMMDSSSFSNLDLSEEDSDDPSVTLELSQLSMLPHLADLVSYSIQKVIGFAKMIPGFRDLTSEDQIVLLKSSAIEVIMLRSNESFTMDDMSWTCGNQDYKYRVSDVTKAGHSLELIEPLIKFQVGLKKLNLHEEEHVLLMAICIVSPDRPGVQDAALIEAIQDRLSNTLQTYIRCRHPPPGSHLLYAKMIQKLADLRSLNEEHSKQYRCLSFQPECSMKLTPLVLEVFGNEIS
# Chain of Glucocorticoid receptor (Homo sapiens) (P04150 whole entry, looked up): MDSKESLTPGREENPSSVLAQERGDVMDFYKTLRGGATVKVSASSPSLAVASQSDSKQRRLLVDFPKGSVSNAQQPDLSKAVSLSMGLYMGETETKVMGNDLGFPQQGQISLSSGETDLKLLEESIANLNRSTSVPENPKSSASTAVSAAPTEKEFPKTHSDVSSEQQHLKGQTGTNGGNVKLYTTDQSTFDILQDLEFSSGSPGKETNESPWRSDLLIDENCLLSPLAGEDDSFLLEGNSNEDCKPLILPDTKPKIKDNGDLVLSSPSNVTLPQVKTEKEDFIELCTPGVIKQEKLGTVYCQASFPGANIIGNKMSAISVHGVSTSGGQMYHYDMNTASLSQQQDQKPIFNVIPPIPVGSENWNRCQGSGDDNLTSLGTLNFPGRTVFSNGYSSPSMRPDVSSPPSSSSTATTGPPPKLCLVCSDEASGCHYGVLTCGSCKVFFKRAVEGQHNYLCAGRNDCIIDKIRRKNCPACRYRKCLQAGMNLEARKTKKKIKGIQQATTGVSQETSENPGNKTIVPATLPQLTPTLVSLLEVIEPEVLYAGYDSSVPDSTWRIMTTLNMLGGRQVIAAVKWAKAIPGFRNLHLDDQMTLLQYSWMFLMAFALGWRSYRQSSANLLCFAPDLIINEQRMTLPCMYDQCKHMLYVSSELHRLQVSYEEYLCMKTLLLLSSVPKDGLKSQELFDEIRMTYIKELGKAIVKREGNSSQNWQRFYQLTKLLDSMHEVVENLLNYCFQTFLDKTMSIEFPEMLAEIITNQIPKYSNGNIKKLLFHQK
# Chain of Peroxisome proliferator-activated receptor gamma (Homo sapiens) (P37231 whole entry, looked up): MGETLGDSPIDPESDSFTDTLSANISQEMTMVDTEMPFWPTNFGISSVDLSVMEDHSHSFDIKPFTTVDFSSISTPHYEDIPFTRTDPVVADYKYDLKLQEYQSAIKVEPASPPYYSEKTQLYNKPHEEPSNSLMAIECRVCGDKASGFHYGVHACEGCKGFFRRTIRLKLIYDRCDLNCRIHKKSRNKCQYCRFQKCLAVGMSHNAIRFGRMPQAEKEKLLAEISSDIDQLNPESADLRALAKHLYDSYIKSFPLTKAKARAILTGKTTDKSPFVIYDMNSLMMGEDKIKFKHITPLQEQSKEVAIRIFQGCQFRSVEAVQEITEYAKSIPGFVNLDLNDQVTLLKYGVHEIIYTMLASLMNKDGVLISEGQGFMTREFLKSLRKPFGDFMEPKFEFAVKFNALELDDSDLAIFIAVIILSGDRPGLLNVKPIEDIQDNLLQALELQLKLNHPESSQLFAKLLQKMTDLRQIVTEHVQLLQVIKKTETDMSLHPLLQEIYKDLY
compound,measurement,setting,value
CC(C)OC(=O)C(C)(C)Oc1ccc(C(=O)c2ccc(Cl)cc2)cc1,activation,[1],2.77% (inactive)
Cc1ccc(C)c(OCCCC(C)(C)C(=O)O)c1,activation,[1],-2.62% (inactive) and -0.135% (inactive)
same,outcome,[2],inactive
COC1=CC(=O)C[C@@H](C)[C@]12Oc1c(Cl)c(OC)cc(OC)c1C2=O,activation,[1],0.423% (inactive)
CCC1(c2ccccc2)C(=O)NCNC1=O,activation,[1],-0.167% (inactive) and -0.256% (inactive)
C[C@]12CCC(=O)C(O)=C1CC[C@@H]1[C@@H]2CC[C@]2(C)C(=O)CC[C@@H]12,outcome,[3],inactive
same,activation,[4],2.34% (inactive)
same,Potency,[5],inactive
same,outcome,[6],inactive
same,Potency,[7],inactive
same,outcome,[8],inactive
same,outcome,[9],inactive
same,max response,[10],21.6%
same,Potency,[11],inactive
CCCCNC(=O)NS(=O)(=O)c1ccc(C)cc1,activation,[1],0.0302% (inactive) and 2.67% (inactive)
same,outcome,[2],inactive
CCc1nc(N)nc(N)c1-c1ccc(Cl)cc1,activation,[1],-5.01% (inactive) and -3.58% (inactive)
same,outcome,[2],inactive
CC(C)C(=O)Nc1ccc([N+](=O)[O-])c(C(F)(F)F)c1,Potency,[12],inactive
same,activation,[1],-2.87% (inactive) and 6.82% (inactive)
C[C@]12C/C(=C/O)C(=O)C[C@@H]1CC[C@@H]1[C@@H]2CC[C@@]2(C)[C@H]1CC[C@]2(C)O,Potency,[12],562 nM (active)
same,activation,[1],1.58% (inactive)
same,activation,[4],-7.95% (inactive)
same,outcome,[9],inactive
CCOP(=S)(OCC)Oc1cc(C)nc(C(C)C)n1,Potency,[5],inactive
same,max response,[10],-5.09% and -15.6%
same,Potency,[11],inactive
Oc1cccc2cccnc12,outcome,[8],inactive
same,outcome,[9],inactive
Oc1cc(Cl)ccc1Oc1ccc(Cl)cc1Cl,outcome,[8],inactive
same,outcome,[9],inactive
